# Results filed as inconclusive are left out. Active and inactive are the calls of the source. Rule for the calls, unless noted: active = hit-call score of the fitted dose curve at least 0.9, where 1 is the maximum; inconclusive = response in the unintended direction; inactive = score below 0.9.
# What was measured:
# [1] = ATG_TCF_b_cat_CIS: Attagene CIS-FACTORIAL HepG2 Assay for human T-Cell-Factor with beta-catenin (TCF/b-cat) (AID 2282965; active = hit-call score of the fitted dose curve at least 0.9, where 1 is the maximum; inactive = score below 0.9); details: HepG2 TCF/beta-catenin cis-reporter transcription, actives raise or lower the signal
# How it was run: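 Endogenous TCF/LEF activity read as reporter transcript level via RT-PCR and capillary electrophoresis fluorescence in transfected HepG2, 24 h exposure; gain or loss of signal fitted against DMSO controls.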
# [2] = ATG_TGFb_CIS: Attagene CIS-FACTORIAL HepG2 Assay for human Transforming Growth Factor (TGF) (AID 2282967; active = hit-call score of the fitted dose curve at least 0.9, where 1 is the maximum; inactive = score below 0.9); details: HepG2 Attagene CIS TGFb reporter, mRNA transcription; actives raise or lower the signal
# How it was run: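 HepG2 cells transiently transfected with cis-promoter-driven multiplexed reporter units; 24 h compound exposure. Reporter mRNA measured by RT-PCR, 6-FAM labeling, HpaI digestion and capillary electrophoresis; bidirectional fit versus DMSO baseline.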
# [3] = ATG_VDRE_CIS: Attagene CIS-FACTORIAL HepG2 Assay for human Vitamin D Receptor Element (VDRE) (AID 2282968; active = hit-call score of the fitted dose curve at least 0.9, where 1 is the maximum; inactive = score below 0.9); details: HepG2 VDRE cis-reporter transcription, actives raise or lower the signal
# How it was run: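 Reporter mRNA induction, quantified by capillary electrophoresis of fluorescently labelled RT-PCR products, was read 24 h after dosing HepG2 cells carrying transiently transfected cis-regulated reporter units; gain or loss relative to DMSO.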
# [4] = target: Nuclear receptor subfamily 1 group I member 3 (Homo sapiens) (UniProt Q14994); assay: ATG_CAR_TRANS: Attagene TRANS-FACTORIAL HepG2 Assay for human Constitutive Androstane Receptor (CAR) (AID 2282969); details: HepG2 Attagene TRANS-FACTORIAL CAR reporter;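 note: activators raise reporter mRNA above DMSO so AC50 marks induction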
# How it was run: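 Readout is reporter mRNA induction, quantified by fluorescent primer extension and capillary electrophoresis after RT-PCR. Cells were HepG2 transiently carrying chimeric NR-Gal4 constructs with GAL4-UAS reporters, treated for 24 h; activity scored upward from DMSO.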
# [5] = target: Estrogen receptor (Homo sapiens) (UniProt P03372); assay: ATG_ERa_TRANS: Attagene TRANS-FACTORIAL HepG2 Assay for human Estrogen Receptor alpha (ERa) (AID 2282970); details: HepG2 Attagene TRANS ERa GAL4 reporter, mRNA
# How it was run: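 Transactivation via ERa-Gal4 chimera in HepG2; 24 hour incubation; reporter mRNA detected by fluorescence RT-PCR and capillary electrophoresis.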
# [6] = target: Steroid hormone receptor ERR1 (Homo sapiens) (UniProt P11474); assay: ATG_ERRa_TRANS: Attagene TRANS-FACTORIAL HepG2 Assay for human Estrogen-Related Receptor alpha (ERRa) (AID 2282971); details: HepG2 Attagene TRANS reporter, ERRa transactivation
# How it was run: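 HepG2 cells were transiently transfected with multiple GAL4-UAS reporter units, then dosed with compound for 24 h. Total RNA was reverse-transcribed, reporter cDNA PCR-amplified and fluorescently labelled, and fragments resolved by capillary electrophoresis; induction was compared with DMSO.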
# [7] = target: X-box-binding protein 1 (Homo sapiens) (UniProt P17861); assay: ATG_Xbp1_CIS: Attagene CIS-FACTORIAL HepG2 Assay for human X-box Binding Protein 1 (XBP1) (AID 2282972; active = hit-call score of the fitted dose curve at least 0.9, where 1 is the maximum; inactive = score below 0.9); details: HepG2 XBP1 cis-element reporter, Attagene multiplex; actives raise or lower the signal
# How it was run: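 Fluorescence-labelled cDNA fragments from reporter transcripts, separated by capillary electrophoresis, give the signal. Source: HepG2 cells transfected with promoter-driven reporter units, harvested 24 h post-dose. DMSO served as reference for bidirectional curve fitting.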
# [8] = target: Androgen receptor (Homo sapiens) (UniProt P10275); assay: ATG_AR_TRANS: Attagene TRANS-FACTORIAL HepG2 Assay for human Androgen Receptor (AR) (AID 2282973); details: HepG2 Attagene TRANS-FACTORIAL AR reporter transcription
# How it was run: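 Transfected HepG2, 24 h treatment, chimeric NR-Gal4 driving GAL4-UAS reporters. mRNA induction by RT-PCR/capillary electrophoresis fluorescence; DMSO as negative control and baseline.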
# [9] = ATG_M_19_TRANS: Attagene TRANS-FACTORIAL HepG2 Assay for M19 Transcription Factor (Internal Marker) (AID 2282974); details: HepG2 Attagene TRANS-FACTORIAL M19 internal marker reporter
# How it was run: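 Using RT-PCR and capillary electrophoresis, reporter mRNA from transiently transfected human HepG2 cells was quantified following 24 h exposure; activity was fitted in the positive direction against DMSO.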
# [10] = target: Estrogen-related receptor gamma (Homo sapiens) (UniProt P62508); assay: ATG_ERRg_TRANS: Attagene TRANS-FACTORIAL HepG2 Assay for human Estrogen-Related Receptor gamma (ERRg) (AID 2282977); details: HepG2 Attagene TRANS reporter, ERRg transactivation;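 note: hits increase reporter signal over DMSO so potencies reflect activators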
# How it was run: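 HepG2 cells transiently transfected with multiplexed GAL4-UAS reporter units driven by chimeric NR-Gal4 proteins; 24 h exposure. Reporter mRNA quantified by RT-PCR, fluorescent labelling, HpaI digestion and capillary electrophoresis; gain of signal vs DMSO.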
# [11] = target: Glucocorticoid receptor (Homo sapiens) (UniProt P04150); assay: ATG_GR_TRANS: Attagene TRANS-FACTORIAL HepG2 Assay for human Glucocorticoid Receptor (GR) (AID 2282978); details: HepG2 Attagene TRANS GR reporter, mRNA transcription;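 note: activators score as hits since higher reporter transcript over DMSO is fitted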
# How it was run: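 Exogenous NR-GAL4 fusion activity was assessed through induced GAL4-UAS reporter transcripts in transfected human HepG2 cells, quantified after 24 h by RT-PCR and fluorescent capillary electrophoresis with DMSO as baseline.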
# [12] = target: Bile acid receptor (Homo sapiens) (UniProt Q96RI1); assay: ATG_FXR_TRANS: Attagene TRANS-FACTORIAL HepG2 Assay for Farnesoid X Receptor (FXR) (AID 2282979); details: HepG2 Attagene TRANS FXR-GAL4 reporter transcription;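 note: hits raise reporter mRNA above DMSO so AC50 marks FXR activation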
# How it was run: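 Chimeric FXR-GAL4 activity in transiently transfected human HepG2 liver cells is scored as induction of reporter mRNA after 24 h of dosing. Detection uses RT-PCR with fluorescent labelling and capillary electrophoresis, with DMSO serving as baseline.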
# [13] = target: Oxysterols receptor LXR-beta (Homo sapiens) (UniProt P55055); assay: ATG_LXRb_TRANS: Attagene TRANS-FACTORIAL HepG2 Assay for human Liver X Receptor beta (LXRb) (AID 2282981); details: HepG2 Attagene TRANS GAL4-LXRb reporter, mRNA
# How it was run: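 Transient transfection HepG2 (multiplexed RTUs, GAL4-UAS); NR-Gal4 chimera; 24 h exposure; RNA → RT-PCR → 6-FAM primer extension → HpaI → CE; increase vs DMSO.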
# [14] = target: Hepatocyte nuclear factor 4-alpha (Homo sapiens) (UniProt P41235); assay: ATG_HNF4a_TRANS: Attagene TRANS-FACTORIAL HepG2 Assay for human Hepatocyte Nuclear Factor 4 alpha (HNF4a) (AID 2282982); details: HepG2 HNF4a transactivation reporter, mRNA readout
# How it was run: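 Readout is fluorescent reporter-transcript fragments resolved by capillary electrophoresis after RT-PCR from HepG2 cells dosed for 24 h. Cells carried transfected GAL4-UAS reporter constructs measuring exogenous NR-GAL4 chimera activity; DMSO served as baseline.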
# [15] = ATG_M_32_TRANS: Attagene TRANS-FACTORIAL HepG2 Assay for M32 Transcription Factor (Internal Marker) (AID 2282984); details: HepG2 Attagene TRANS M32 internal marker reporter
# How it was run: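 Measures reporter mRNA induction in human HepG2 liver cells after 24 h chemical treatment. Transcripts from transiently transfected GAL4-UAS reporter units are amplified, fluorescently labelled and sized by capillary electrophoresis; gain of signal relative to DMSO.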
# [16] = ATG_TAL_CIS: Attagene CIS-FACTORIAL HepG2 Assay for human TAL Basal Promoter (AID 2282966; active = hit-call score of the fitted dose curve at least 0.9, where 1 is the maximum; inactive = score below 0.9;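 note: background control endpoint measuring basal TAL promoter reporter mRNA not a specific factor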); details: HepG2 Attagene cis-factorial TAL promoter reporter; actives raise or lower the signal
# How it was run: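 Readout: reporter mRNA, fluorescence by CE. System: HepG2, transient multi-reporter transfection, endogenous TF activity. Exposure: 24 h. Analysis: bidirectional, DMSO-normalized; background control.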
# [17] = ATG_Hpa5_TRANS: Attagene TRANS-FACTORIAL HepG2 Assay for human GAL4-Hpa5 Hepatocyte Transcription Factor Basal Promoter (AID 2282975); details: HepG2 Attagene GAL4-Hpa5 transcription reporter;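 note: hits are increases in reporter mRNA over DMSO baseline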
# How it was run: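 Basal-promoter GAL4 background control within the HepG2 trans-factorial panel of transiently transfected reporter units. Reporter mRNA is measured 24 h after dosing by RT-PCR and capillary electrophoresis, fitted for gain of signal versus DMSO.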
# [18] = target: Oxysterols receptor LXR-alpha (Homo sapiens) (UniProt Q13133); assay: ATG_LXRa_TRANS: Attagene TRANS-FACTORIAL HepG2 Assay for human Liver X Receptor alpha (LXRa) (AID 2282980); details: HepG2 Attagene TRANS reporter, LXRa transactivation
# How it was run: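 Transient HepG2 transfectants, 24 h dosing, RT-PCR/CE mRNA reporter quantitation; gain-of-signal vs DMSO.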
# Sequence of Oxysterols receptor LXR-beta (Homo sapiens) (P55055 whole entry, looked up, the tested form may be a part): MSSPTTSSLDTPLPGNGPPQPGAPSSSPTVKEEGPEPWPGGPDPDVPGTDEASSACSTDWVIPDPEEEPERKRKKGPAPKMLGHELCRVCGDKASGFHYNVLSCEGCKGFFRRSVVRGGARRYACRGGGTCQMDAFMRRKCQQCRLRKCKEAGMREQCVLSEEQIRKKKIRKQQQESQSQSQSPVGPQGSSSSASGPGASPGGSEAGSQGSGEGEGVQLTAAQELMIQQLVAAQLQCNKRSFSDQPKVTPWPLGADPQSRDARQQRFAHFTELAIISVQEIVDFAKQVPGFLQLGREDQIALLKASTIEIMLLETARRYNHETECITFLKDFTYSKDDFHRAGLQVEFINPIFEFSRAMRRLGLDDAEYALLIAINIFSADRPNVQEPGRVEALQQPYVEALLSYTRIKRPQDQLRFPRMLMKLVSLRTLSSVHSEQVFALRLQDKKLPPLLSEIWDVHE
# Sequence of Bile acid receptor (Homo sapiens) (Q96RI1 whole entry, looked up, the tested form may be a part): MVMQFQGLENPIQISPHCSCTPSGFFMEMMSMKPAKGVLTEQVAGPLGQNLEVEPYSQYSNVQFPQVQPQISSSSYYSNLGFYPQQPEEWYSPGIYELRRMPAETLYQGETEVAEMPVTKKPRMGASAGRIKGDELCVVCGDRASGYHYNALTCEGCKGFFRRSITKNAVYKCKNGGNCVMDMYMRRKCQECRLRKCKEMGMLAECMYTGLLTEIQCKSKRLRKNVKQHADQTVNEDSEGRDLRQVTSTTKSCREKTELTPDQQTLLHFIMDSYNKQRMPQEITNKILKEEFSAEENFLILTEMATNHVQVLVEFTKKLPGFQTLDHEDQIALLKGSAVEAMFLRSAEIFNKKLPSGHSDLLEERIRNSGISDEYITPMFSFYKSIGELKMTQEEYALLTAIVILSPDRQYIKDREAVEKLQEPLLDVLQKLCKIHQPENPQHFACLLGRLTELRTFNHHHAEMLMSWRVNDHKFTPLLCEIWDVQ
# Sequence of Glucocorticoid receptor (Homo sapiens) (P04150 whole entry, looked up, the tested form may be a part): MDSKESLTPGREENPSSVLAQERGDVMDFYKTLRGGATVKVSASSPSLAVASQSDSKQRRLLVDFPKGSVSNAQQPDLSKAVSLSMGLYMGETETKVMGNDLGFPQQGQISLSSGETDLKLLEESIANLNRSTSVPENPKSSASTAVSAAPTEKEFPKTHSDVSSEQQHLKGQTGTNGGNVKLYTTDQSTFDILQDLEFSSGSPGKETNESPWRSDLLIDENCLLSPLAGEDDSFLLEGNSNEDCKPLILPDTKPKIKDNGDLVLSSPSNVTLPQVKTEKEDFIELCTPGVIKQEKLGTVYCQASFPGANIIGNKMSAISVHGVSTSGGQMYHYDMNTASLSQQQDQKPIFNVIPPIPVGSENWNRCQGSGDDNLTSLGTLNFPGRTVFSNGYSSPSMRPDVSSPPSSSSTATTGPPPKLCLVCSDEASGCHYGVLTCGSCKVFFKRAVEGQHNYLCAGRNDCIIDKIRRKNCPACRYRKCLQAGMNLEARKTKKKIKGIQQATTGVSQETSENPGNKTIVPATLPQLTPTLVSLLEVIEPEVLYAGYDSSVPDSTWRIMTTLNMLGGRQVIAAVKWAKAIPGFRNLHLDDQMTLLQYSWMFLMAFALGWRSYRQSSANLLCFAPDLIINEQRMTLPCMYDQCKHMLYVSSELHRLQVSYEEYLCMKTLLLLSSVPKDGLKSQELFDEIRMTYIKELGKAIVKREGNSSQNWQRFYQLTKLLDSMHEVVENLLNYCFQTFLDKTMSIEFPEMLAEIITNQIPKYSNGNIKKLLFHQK
# Sequence of Nuclear receptor subfamily 1 group I member 3 (Homo sapiens) (Q14994 whole entry, looked up, the tested form may be a part): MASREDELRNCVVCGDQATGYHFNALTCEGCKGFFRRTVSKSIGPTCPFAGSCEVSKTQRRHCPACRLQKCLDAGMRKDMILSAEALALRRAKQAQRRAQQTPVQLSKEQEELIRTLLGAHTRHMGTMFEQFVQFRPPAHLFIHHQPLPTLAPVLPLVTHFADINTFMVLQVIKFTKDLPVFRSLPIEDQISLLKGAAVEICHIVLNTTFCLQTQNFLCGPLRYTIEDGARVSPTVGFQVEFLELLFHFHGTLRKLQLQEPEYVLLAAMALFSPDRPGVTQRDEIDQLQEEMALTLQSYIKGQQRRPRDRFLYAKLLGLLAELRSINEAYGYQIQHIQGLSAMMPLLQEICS
# Sequence of Estrogen receptor (Homo sapiens) (P03372 whole entry, looked up, the tested form may be a part): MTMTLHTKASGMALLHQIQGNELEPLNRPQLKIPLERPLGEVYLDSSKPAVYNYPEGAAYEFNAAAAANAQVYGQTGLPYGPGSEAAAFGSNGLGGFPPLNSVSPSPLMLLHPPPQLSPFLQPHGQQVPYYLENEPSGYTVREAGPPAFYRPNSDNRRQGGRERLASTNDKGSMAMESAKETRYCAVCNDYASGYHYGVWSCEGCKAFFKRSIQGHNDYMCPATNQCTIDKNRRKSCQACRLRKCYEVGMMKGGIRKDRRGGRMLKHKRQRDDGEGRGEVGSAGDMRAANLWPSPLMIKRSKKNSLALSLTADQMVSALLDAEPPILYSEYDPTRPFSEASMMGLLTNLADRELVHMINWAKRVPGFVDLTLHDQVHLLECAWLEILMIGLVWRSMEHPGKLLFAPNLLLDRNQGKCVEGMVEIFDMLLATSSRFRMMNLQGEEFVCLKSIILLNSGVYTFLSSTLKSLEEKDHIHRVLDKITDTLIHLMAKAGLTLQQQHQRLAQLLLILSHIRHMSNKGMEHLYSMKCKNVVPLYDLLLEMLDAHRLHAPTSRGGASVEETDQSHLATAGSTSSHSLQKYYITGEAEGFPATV
# Sequence of X-box-binding protein 1 (Homo sapiens) (P17861 whole entry, looked up, the tested form may be a part): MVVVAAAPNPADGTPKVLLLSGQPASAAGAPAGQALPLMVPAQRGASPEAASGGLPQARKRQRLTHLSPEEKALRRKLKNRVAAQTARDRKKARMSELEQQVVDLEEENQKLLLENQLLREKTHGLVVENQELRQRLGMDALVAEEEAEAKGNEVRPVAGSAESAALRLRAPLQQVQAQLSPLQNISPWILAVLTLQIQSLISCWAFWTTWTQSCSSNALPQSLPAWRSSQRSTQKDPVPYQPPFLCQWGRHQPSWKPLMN
# Sequence of Hepatocyte nuclear factor 4-alpha (Homo sapiens) (P41235 whole entry, looked up, the tested form may be a part): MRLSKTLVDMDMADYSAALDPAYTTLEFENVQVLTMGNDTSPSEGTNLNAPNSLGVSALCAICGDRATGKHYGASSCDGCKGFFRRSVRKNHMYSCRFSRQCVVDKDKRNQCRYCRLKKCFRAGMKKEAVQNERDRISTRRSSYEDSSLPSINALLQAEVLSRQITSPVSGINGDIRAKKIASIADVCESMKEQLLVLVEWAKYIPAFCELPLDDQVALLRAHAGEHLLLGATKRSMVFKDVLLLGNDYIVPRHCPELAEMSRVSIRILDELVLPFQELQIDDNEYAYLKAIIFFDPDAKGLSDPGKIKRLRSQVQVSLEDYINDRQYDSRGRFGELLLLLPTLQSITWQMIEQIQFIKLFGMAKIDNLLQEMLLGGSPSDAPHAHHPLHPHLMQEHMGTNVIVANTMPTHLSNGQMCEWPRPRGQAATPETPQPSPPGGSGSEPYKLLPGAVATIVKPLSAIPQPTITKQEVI
# Sequence of Steroid hormone receptor ERR1 (Homo sapiens) (P11474 whole entry, looked up, the tested form may be a part): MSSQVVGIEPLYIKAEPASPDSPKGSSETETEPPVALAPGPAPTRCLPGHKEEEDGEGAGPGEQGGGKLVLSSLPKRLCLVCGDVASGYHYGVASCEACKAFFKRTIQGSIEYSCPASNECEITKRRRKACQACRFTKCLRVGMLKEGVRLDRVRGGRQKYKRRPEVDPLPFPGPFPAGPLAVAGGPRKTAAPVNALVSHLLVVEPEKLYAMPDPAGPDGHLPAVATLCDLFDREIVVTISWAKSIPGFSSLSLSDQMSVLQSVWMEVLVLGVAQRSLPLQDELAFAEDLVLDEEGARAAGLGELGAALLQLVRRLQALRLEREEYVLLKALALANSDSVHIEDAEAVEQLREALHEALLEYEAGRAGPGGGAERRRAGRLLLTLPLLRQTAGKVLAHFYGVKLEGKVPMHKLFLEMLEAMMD
# Sequence of Estrogen-related receptor gamma (Homo sapiens) (P62508 whole entry, looked up, the tested form may be a part): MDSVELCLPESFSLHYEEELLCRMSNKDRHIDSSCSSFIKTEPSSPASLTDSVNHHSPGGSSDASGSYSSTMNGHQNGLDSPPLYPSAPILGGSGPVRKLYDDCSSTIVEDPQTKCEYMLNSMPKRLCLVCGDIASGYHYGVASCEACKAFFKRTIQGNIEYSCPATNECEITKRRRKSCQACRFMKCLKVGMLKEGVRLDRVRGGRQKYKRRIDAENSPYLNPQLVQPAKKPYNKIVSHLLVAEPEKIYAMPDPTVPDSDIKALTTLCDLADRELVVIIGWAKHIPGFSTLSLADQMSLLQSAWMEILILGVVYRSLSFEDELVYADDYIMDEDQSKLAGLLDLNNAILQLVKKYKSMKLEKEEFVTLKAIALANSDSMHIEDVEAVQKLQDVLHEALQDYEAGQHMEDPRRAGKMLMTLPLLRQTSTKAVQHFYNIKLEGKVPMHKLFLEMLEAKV
# Sequence of Oxysterols receptor LXR-alpha (Homo sapiens) (Q13133 whole entry, looked up): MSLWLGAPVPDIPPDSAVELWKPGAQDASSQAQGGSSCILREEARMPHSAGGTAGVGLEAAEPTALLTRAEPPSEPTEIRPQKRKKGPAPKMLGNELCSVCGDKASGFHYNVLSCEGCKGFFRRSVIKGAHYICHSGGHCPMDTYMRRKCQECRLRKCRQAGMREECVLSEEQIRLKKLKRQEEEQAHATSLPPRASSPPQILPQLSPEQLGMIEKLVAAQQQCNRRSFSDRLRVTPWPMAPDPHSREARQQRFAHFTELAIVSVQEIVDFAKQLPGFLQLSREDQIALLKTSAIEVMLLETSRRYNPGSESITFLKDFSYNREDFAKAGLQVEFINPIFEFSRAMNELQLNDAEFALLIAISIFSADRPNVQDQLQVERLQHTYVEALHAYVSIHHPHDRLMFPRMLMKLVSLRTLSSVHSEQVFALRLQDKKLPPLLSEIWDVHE
Compound,outcome [1],outcome [2],AC50 [3],outcome [4],outcome [5],outcome [6],outcome [7],outcome [8],outcome [9],outcome [10],outcome [11],outcome [12],outcome [13],outcome [14],outcome [15],outcome [16],outcome [3],outcome [17],outcome [18]
CCCCOCN(C(=O)CCl)c1c(CC)cccc1CC,inactive,inactive,500 nM (active),inactive,inactive,inactive,inactive,inactive,inactive,inactive,inactive,inactive,inactive,inactive,inactive,–,–,–,–
CCSC(=O)N1CCCCCC1,inactive,inactive,–,inactive,inactive,inactive,inactive,–,inactive,–,–,–,inactive,–,inactive,inactive,inactive,inactive,–
CC(C)C1(C)N=C(c2ncccc2C(=O)O)NC1=O (stereo not given),inactive,inactive,–,inactive,inactive,–,inactive,–,inactive,–,inactive,inactive,inactive,inactive,–,inactive,inactive,inactive,inactive
COc1cc(OC)nc(NC(=O)NS(=O)(=O)c2ncccc2OCC(F)(F)F)n1,inactive,inactive,–,inactive,inactive,–,inactive,–,inactive,inactive,inactive,inactive,inactive,–,inactive,inactive,inactive,inactive,–
